This is a sample that favours compounds with a hit; in the whole collection about 21% have one here.
RORg inh: inhibitors of mouse ROR gamma transcriptional activity | Drosophila S2 Gal4-RORgamma UAS-luciferase reporter, 20 h | Potency, µM (series often up to 53.6 µM), for inactives: at the highest dose activity change, negative = inhibition, actives largely listed as inhibitors | actives 5.4% (n = 310,000) | AID 2551; further: potency means the concentration at half of the fitted maximal effect; nearly all actives have a fitted effect of over 60% in size
Target sequence (P51450 whole entry, looked up, the tested form may be a part): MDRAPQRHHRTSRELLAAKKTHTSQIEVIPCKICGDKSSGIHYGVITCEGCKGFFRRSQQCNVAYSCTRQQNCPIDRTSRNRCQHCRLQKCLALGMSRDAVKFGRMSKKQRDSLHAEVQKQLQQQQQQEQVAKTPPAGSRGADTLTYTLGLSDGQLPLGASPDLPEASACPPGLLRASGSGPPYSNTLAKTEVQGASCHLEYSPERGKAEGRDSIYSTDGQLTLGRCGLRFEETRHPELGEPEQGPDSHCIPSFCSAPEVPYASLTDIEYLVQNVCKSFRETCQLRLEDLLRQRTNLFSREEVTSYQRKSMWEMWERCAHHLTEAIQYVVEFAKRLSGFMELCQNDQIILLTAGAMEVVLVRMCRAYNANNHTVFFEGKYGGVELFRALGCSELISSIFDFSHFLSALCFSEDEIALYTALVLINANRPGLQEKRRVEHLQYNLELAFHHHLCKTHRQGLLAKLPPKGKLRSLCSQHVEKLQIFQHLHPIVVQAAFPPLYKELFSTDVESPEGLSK
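Read-out: Photinus luciferase luminescence; inhibitors lower reporter signal. Insect Schneider cells with Gal4-ROR gamma fusion under metallothionein promoter, UAS reporter; 700 uM final copper sulfate induction, 20 hr, ambient temperature.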
TDP1 cell CPT: DT40-hTDP1 cell growth loss with CPT | chicken DT40 Tdp1-/-;hTDP1 cells + 20 nM CPT, ATP luminescence, 48 h | Potency, µM (highest dose often 46.2 µM), for inactives: top-dose activity change, negative = growth inhibition, most hits filed as inhibitors | actives 12% (n = 420,000) | AID 686979; further: potency means the concentration at half of the fitted maximal effect; nearly all actives have a fitted effect of over 55% in size
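Chicken DT40 Tdp1-/- cells complemented with human TDP1, 400 cells/well, exposed to compounds plus 20 nM camptothecin for at least 48 h at 37 C; viability read as ATP content by CellTiter-Glo luminescence.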
IL-1B inflam inh: inflammasome signaling inhibition, IL-1 beta readout | THP-1 LPS/ATP IL-1B secretion, AlphaLISA, 16 h; hits give low values | activity change, % at 57.5 µM | actives 4.7% (n = 360,000); in the data active means activity change below about -50%; inconclusive means mostly about -30% to -49%
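THP-1 cells pretreated 1 hr with compounds (up to 57.5 uM final), then stimulated with LPS (250 ng/mL final) plus ATP (1.25 mM final); secreted IL-1B measured by AlphaLISA after 16 hr, decreased signal indicating inhibition.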
VP16 counter: Gal4-VP16 reporter inhibition counter-screen. actives 3.5% (n = 310,000). Potency, µM (highest dose often 53.6 µM), without a hit: at the top dose activity, negative = inhibition, most hits filed as inhibitors. Drosophila S2 Gal4-VP16 UAS-luciferase, luminescence, 20 h;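 further: Gal4-VP16 expression switched on by copper sulfate through the metallothionein promoter; potency means the concentration at half of the fitted maximal effect; nearly all actives have a fitted effect of over 50% in size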
ELG1 repair inh: inhibitors of ELG1-dependent DNA repair in HEK293T cells. HEK293T ELG1-luciferase reporter, luminescence, 16 h; DNA damage induced by 5-fluorouridine. Potency, µM (titrated, usually from 46.1 µM), inactives show at the top dose activity change, negative = inhibition, hits mostly inhibitors. actives 2.3% (n = 330,000). AID 504467; further: potency means the concentration at half of the fitted maximal effect; nearly all actives have a fitted effect of over 55% in size
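DMSO vehicle served as the neutral condition. Each well held 2,000 cells given 5-fluorouridine plus compound; after 16 hr at 37 °C/5% CO2, ONE-Glo was added and luciferase measured 30 min later.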
TDP1 cell noCPT: qHTS for Inhibitors of human tyrosyl-DNA phosphodiesterase 1 (TDP1): qHTS in cells in absence of CPT; DT40 Tdp1-/- hTDP1 cells, no CPT, ATP luminescence, 48 h; Potency, µM (series often up to 46.2 µM), for inactives: top-dose activity change, negative = growth inhibition, actives largely listed as inhibitors; actives 15% (n = 420,000); further: potency means the concentration at half of the fitted maximal effect; nearly all actives have a fitted effect of over 55% in size
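DT40 Tdp1-/-;hTDP1 cells, no CPT (DMSO vehicle only), 400 cells/well; compounds pin-transferred; ≥48 hr, 37 °C; CellTiter-Glo 30 min RT dark, luminescence read.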
Active calls of the source: *; ? = inconclusive; nt = no result shown; [ ] = dose if it differs, or a comment. Unless noted, the call rests on the fitted dose curve; in most records, active means well fitted curve in the direction sought with a large enough effect; inconclusive means small, poorly fitted or top-dose-only effect, or another doubt; inactive means no such curve, though single readings can be large; an effect the other way counts as inactive or inconclusive. On the % scale 0 is the no-effect control and ±100 the full control effect.

SMILES | RORg inh | TDP1 cell CPT | IL-1B inflam inh | VP16 counter | ELG1 repair inh | TDP1 cell noCPT
COCCCNC(=S)N/N=C/c1ccc(O)cc1 | 13µM* | -3% | -25 | -11% | 7% | -20%
CCN1C(=O)/C(=C/c2cccs2)N(C)C1=S | -6% | -10% | 2 | 2% | ? | ?
CCOC(=O)c1c(SCC(=O)Nc2nc3ccc(C)cc3s2)nc(=O)[nH]c1C | nt | 0% | nt | nt | nt | 5%
COC(=O)c1c(C)[nH]c(C(=O)C(C)OC(=O)c2cnc(C)cn2)c1C (stereo unspecified) | nt | -19% | 36 | nt | 22% | 3%
O=C(c1cccc(S(=O)(=O)N2CCCC2)c1)N1CCN(S(=O)(=O)c2cccc(Cl)c2)CC1 | nt | ? | 3 | nt | nt | ?
CCOc1ccc2[nH]c(=O)c(CN(CC3COCCO3)C(=O)c3ccc(C)cc3)cc2c1 (stereo unspecified) | 13% | ? | -28 | 0% | -12% | -21%
C=COC(=O)/C=C/C | 2% | nt | nt | 7% | nt | nt
NC1C(O)OC(CO)[C@@H](O)[C@@H]1O[C@H]1O[C@@H](C(=O)O)C(O)C(O)C1O (stereo partly specified) | 5% | 16% | nt | -8% | nt | 7%
Fc1ccc2[nH]c3c(N4CCN(c5ccccc5)CC4)ncnc3c2c1 | 4%[0.365 µM] | 5.2µM* | -55* | nt | 7.3µM* | 4.6µM*
C=CC[n+]1cccc2cc(Br)ccc21 | nt | -15% | nt | nt | nt | -17%
CN(Cc1ccccc1)C(=O)c1ccc(Cl)c([N+](=O)[O-])c1 | ? | ? | -90* | 1% | -17% | ?
Cn1nc(C(C)(C)C)cc1NC(=O)C1(C)CCN1C(=O)Cc1ccc(-c2ccccc2)cc1 (stereo unspecified) | nt | 15µM* | -12 | nt | nt | 18µM*
Cc1cc(C(=O)CN2C(=O)C(=O)N(Cc3ccco3)C2=O)c(C)n1CCc1ccccc1 | nt | 23µM* | 11 | nt | -10% | 18µM*
C=CC[C@@H]1C=C[C@@H](O/N=C2/[C@H]3O[C@@H]3[C@@H](O)[C@H]3[C@H]2CCn2c(=O)n(-c4ccccc4)c(=O)n23)[C@@H](CO)O1 | 27%[10 µM] | nt | nt | -4%[10 µM] | nt | nt
CCOC(=O)C1(C)CCN1C(=O)c1ccc(Cl)cc1Cl (stereo unspecified) | nt | -1% | 17 | nt | nt | -6%
Cc1ccc(-c2nc3scc(CCNS(=O)(=O)c4ccc(C)c(C)c4)n3n2)cc1 | nt | ? | nt | nt | nt | 21µM*
Cc1cc2cc(CNC(=S)Nc3ccc(OC(F)F)cc3)ccc2[nH]1 | 13µM* | ? | -1 | 22µM* | -2% | ?
Cc1occc(=O)c1OC(=O)Nc1ccc(Cl)c(Cl)c1 | ? | 2.9µM* | -78* | ? | ? | 4.6µM*
COc1ccc(C(NC(=O)CN2C(=O)NC3(CCc4ccccc43)C2=O)c2ccccc2)cc1 (stereo unspecified) | nt | ? | ? | nt | -24% | ?
CCOC(=O)C1(C)CCN1C(=O)COc1ccc(C(C)(C)C)cc1 (stereo unspecified) | nt | 21µM* | 33 | nt | nt | 21µM*
Cc1ccc(N2CCN(C(=O)C(=O)c3ccc(F)c(F)c3)CC2)cc1 | nt | -22% | -12 | nt | nt | -25%
Cc1ccc(C(=O)N2c3ccccc3N(Cc3ccccc3)C(=O)C2(C)C)cc1 | 65% | 15µM* | -68* | ? | ? | 20µM*
CCn1c(SCc2ccc(C#N)cc2)nnc1-c1ccc(S(=O)(=O)N2CCCCC2)cc1 | 31% | 15µM* | -6 | -14% | 10µM* | ?
COc1ccc(-c2cc(-c3cc(OC)ccc3O)[nH]n2)cc1 | ? | 21µM* | -8 | ? | ? | ?
COc1ccc(N2CCN(C(=O)NC34CC5CC(CC(C5)C3)C4)CC2)cc1 | 18% | ? | 39 | -4% | ? | 23µM*
SMILES | RORg inh | TDP1 cell CPT | IL-1B inflam inh | VP16 counter | ELG1 repair inh | TDP1 cell noCPT
CC1c2cccn2CCN1S(=O)(=O)c1ccc(F)cc1 (stereo unspecified) | nt | 10% | -11 | nt | 12% | -6%
Cc1cc(C)nc(/N=C(\N)Nc2ccc(S(=O)(=O)Nc3nc(C)cc(C)n3)cc2)n1 | -18% | nt | nt | -3% | 5% | nt
Cc1ccc(CN2C(=O)C(CC(C)C)Nc3ncnc(N4CCN(c5ccccc5)CC4)c32)cc1 (stereo unspecified) | nt | 15µM* | ? | nt | 0% | 21µM*
Cc1ccc(CNC(=O)C2CCN(S(=O)(=O)c3ccc(Br)s3)CC2)cc1 | 10% | -27% | 6 | -16% | -22% | ?
N#Cc1ccc2c(c1)nnn2-c1ccccc1 | nt | 7% | nt | nt | nt | -1%
Cc1ccc(-c2cc(C(=O)Nc3c(C)n(C)n(-c4ccccc4)c3=O)c3ccccc3n2)cc1 | nt | ? | -5 | nt | 13µM* | ?
c1cc(-c2nnc3sc(C4CCCCC4)nn23)ccn1 | -5%[10 µM] | ? | -19 | 5% | 9.2µM* | ?
CCN(CC)S(=O)(=O)c1cccc(C(=O)N/N=C(\C)c2cccs2)c1 | 3.5µM* | -17% | -14 | ? | ? | -25%
COc1ccc(-c2nc(-c3ccccc3)c(-c3ccc(F)cc3)[nH]2)c(OC)c1C | nt | 21µM* | nt | nt | nt | ?
CN(N=O)c1ccc(/C=C/c2ccccc2)cc1 | nt | ? | nt | nt | nt | -17%
Cc1nc(NC(=O)CN2CCC(O)(c3ccc(F)cc3)CC2)sc1C | 15% | -28% | ? | -2% | 9% | -16%

Assay outcomes (PubChem BioAssay)
